The source made the active and inactive calls. How the source made its calls: active means hit-call score of the fitted dose curve at least 0.9, where 1 is the maximum; inactive means score below 0.9.

Details in all cases: mRNA level, 48 h; actives raise or lower the signal
Read-out in test [1]: Cytochrome P450 7A1 (Homo sapiens) (UniProt P22680)
The test can be described thus: LTEA_HepaRG_CYP7A1: Life Technologies and Expression Analysis (LTEA) Assay for Cytochrome P450 7A1 (CYP7A1) using HepaRG (AID 2283496). The method in brief:
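HepaRG, 48 h exposure, 8-pt half-log series from 100 uM, 0.5% DMSO vehicle, duplicates. Readout: TaqMan qRT-PCR mRNA vs three housekeeping genes; bidirectional curve fit against DMSO baseline.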

Read-out in test [2]: Glutathione S-Transferase (GSTA2), GSTA2 (gene 2939)
The test can be described thus: LTEA_HepaRG_GSTA2: Life Technologies and Expression Analysis (LTEA) Assay for Glutathione S-Transferase (GSTA2) using HepaRG (AID 2283497). In short, it runs like this: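 GSTA2 transcript levels came from Fluidigm TaqMan qRT-PCR normalized to three housekeeping genes, fitted in both directions against DMSO. HepaRG cultures received chemicals for 48 h in serum-free induction medium (0.5% DMSO), 8 half-log concentrations up to 100 uM, duplicate.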

Read-out in test [3]: Glutamate-cysteine ligase catalytic (GCLC), GCLC (gene 2729)
Briefly: LTEA_HepaRG_GCLC: Life Technologies and Expression Analysis (LTEA) Assay for Glutamate-cysteine ligase catalytic (GCLC) using HepaRG (AID 2283498). The method in brief: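 Expression by TaqMan qRT-PCR, normalized to three housekeeping genes (ACTB, GAPDH, POLR2A), with up- or down-regulation fitted against DMSO. HepaRG cells dosed in duplicate for 48 h with 8 half-log concentrations up to 100 uM, vehicle 0.5% DMSO.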

Read-out in test [4]: growth arrest and DNA damage 45 (GADD45G), GADD45G (gene 10912)
The test can be described thus: LTEA_HepaRG_GADD45G: Life Technologies and Expression Analysis (LTEA) Assay for growth arrest and DNA damage 45 (GADD45G) using HepaRG (AID 2283499). In short, it runs like this:
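GADD45G transcript level by qRT-PCR (housekeeping-normalized: ACTB, GAPDH, POLR2A) after 48 h chemical treatment of a single HepaRG lot in serum-free induction medium; eight-point half-log series up to 100 uM in 0.5% DMSO, duplicates, up- or down-regulation scored.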

Read-out in test [5]: Glutamate-cysteine ligase regulatory (GCLM), GCLM (gene 2730)
Briefly: LTEA_HepaRG_GCLM: Life Technologies and Expression Analysis (LTEA) Assay for Glutamate-cysteine ligase regulatory (GCLM) using HepaRG (AID 2283500). The method in brief:
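GCLM expression quantified by qRT-PCR, normalized to three housekeeping genes, after 48 h chemical treatment of HepaRG cells in duplicate at 8 concentrations (top 100 uM, half-log steps, 0.5% DMSO). Changes fitted both directions against vehicle.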

Read-out in test [6]: Glutathione S-transferase M3 (GSTM3), GSTM3 (gene 2947)
The test can be described thus: LTEA_HepaRG_GSTM3: Life Technologies and Expression Analysis (LTEA) Assay for Glutathione S-transferase M3 (GSTM3) using HepaRG (AID 2283501). The method in brief: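 GSTM3 transcript levels came from Fluidigm TaqMan qRT-PCR normalized to three housekeeping genes, fitted in both directions against DMSO. HepaRG cultures received chemicals for 48 h in serum-free induction medium (0.5% DMSO), 8 half-log concentrations up to 100 uM, duplicate.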

Read-out in test [7]: Heat shock 70 kDa protein 1 (HSPA1A), gene 3303
The test can be described thus: LTEA_HepaRG_HSPA1A: Life Technologies and Expression Analysis (LTEA) Assay for Heat shock 70 kDa protein 1 (HSPA1A) using HepaRG (AID 2283502). In short, it runs like this:
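HSPA1A expression measured by qRT-PCR with ACTB/GAPDH/POLR2A normalization; curves fitted in both directions relative to DMSO vehicle. Exposure: 48 h in HepaRG cells, duplicate 8-point half-log series from 100 uM, 0.5% DMSO, serum-free induction medium.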

Read-out in test [8]: Hypoxia-inducible factor 1-alpha (Homo sapiens) (UniProt Q16665)
Briefly: LTEA_HepaRG_HIF1A: Life Technologies and Expression Analysis (LTEA) Assay for Hypoxia-inducible factor 1 (HIF1A) Trancription factor using HepaRG (AID 2283503). In short, it runs like this:
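HIF1A transcript level read by qRT-PCR (ACTB, GAPDH, POLR2A normalization) after 48 h chemical exposure of HepaRG cultures. Eight half-log concentrations, top 100 uM, 0.5% DMSO vehicle, duplicates; bidirectional curve fit against DMSO baseline.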

Read-out in test [9]: 3-Hydroxy-3-Methylglutaryl-CoA Synthase 2 (HMGCS2), HMGCS2 (gene 3158)
The test can be described thus: LTEA_HepaRG_HMGCS2: Life Technologies and Expression Analysis (LTEA) Assay for 3-Hydroxy-3-Methylglutaryl-CoA Synthase 2 (HMGCS2) using HepaRG (AID 2283504). The method in brief: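 Readout is HMGCS2 transcript by qRT-PCR, housekeeping-normalised (ACTB/GAPDH/POLR2A) and fitted bidirectionally against 0.5% DMSO. Differentiated HepaRG cells received chemicals 48 h, duplicate wells, eight half-log concentrations topping at 100 uM.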

Read-out in test [10]: HGF (gene 3082)
Briefly: LTEA_HepaRG_HGF: Life Technologies and Expression Analysis (LTEA) Assay for Hepatocyte Growth Facto (HGF) using HepaRG (AID 2283505). The method in brief: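 HGF transcript was quantified by TaqMan qRT-PCR against three housekeeping genes after 48 h treatment of HepaRG cells. Exposure ran in duplicate over eight half-log steps topping at 100 uM in 0.5% DMSO vehicle.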

Read-out in test [11]: Insulin Like Growth Factor 1 (IGF1), IGF1 (gene 3479)
The test can be described thus: LTEA_HepaRG_IGF1: Life Technologies and Expression Analysis (LTEA) Assay for Insulin Like Growth Factor 1 (IGF1) using HepaRG (AID 2283506). In short, it runs like this:
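Expression measured by TaqMan qRT-PCR on a Fluidigm array, with three housekeeping genes for normalisation, after 48 h treatment of HepaRG cells. Top concentration 100 uM with half-log steps, 0.5% DMSO vehicle, bidirectional fit.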

Read-out in test [12]: Intercellular Adhesion Molecule 1 (ICAM1), ICAM1 (gene 3383)
Briefly: LTEA_HepaRG_ICAM1: Life Technologies and Expression Analysis (LTEA) Assay for Intercellular Adhesion Molecule 1 (ICAM1) using HepaRG (AID 2283507). The method in brief: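 ICAM1 transcript levels measured by qRT-PCR, normalized to three housekeeping genes (ACTB, GAPDH, POLR2A), after 48 h chemical exposure of HepaRG cells. Duplicate eight-point half-log series from 100 uM in 0.5% DMSO; gain or loss fitted against vehicle.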

Read-out in test [13]: Insulin-like growth factor-binding protein 1 (IGFBP1), IGFBP1 (gene 3484)
Briefly: LTEA_HepaRG_IGFBP1: Life Technologies and Expression Analysis (LTEA) Assay for Insulin-like growth factor-binding protein 1 (IGFBP1) using HepaRG (AID 2283508). In short, it runs like this: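 Read-out is qRT-PCR transcript level normalized to three housekeeping genes, fitted in both directions against 0.5% DMSO. Differentiated HepaRG cells received eight half-log concentrations (top 100 uM) in duplicate for 48 h in serum-free induction medium.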

Read-out in test [14]: Interleukin 6 (IL6), IL6 (gene 3569)
Briefly: LTEA_HepaRG_IL6: Life Technologies and Expression Analysis (LTEA) Assay for Interleukin 6 (IL6) using HepaRG (AID 2283509). In short, it runs like this:
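Transcript levels, normalized to three housekeeping genes, were quantified by qRT-PCR after 48 h chemical treatment of HepaRG cells. Eight-point half-log series from 100 uM in 0.5% DMSO, duplicates. Fitted both directions against DMSO baseline.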

Read-out in test [15]: Interleukin 6 Receptor (IL6R), IL6R (gene 3570)
Briefly: LTEA_HepaRG_IL6R: Life Technologies and Expression Analysis (LTEA) Assay for Interleukin 6 Receptor (IL6R) using HepaRG (AID 2283510). The method in brief:
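IL6R transcript level by qRT-PCR after 48 h chemical exposure (8-point, half-log, max 100 uM, 0.5% DMSO vehicle) of HepaRG cells in serum-free induction medium. Normalized to three housekeeping genes; curves fitted in both directions relative to DMSO.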

Read-out in test [16]: Potassium channel subfamily K member 1 (KCNK1), KCNK1 (gene 3775)
Briefly: LTEA_HepaRG_KCNK1: Life Technologies and Expression Analysis (LTEA) Assay for Potassium channel subfamily K member 1 (KCNK1) using HepaRG (AID 2283511). In short, it runs like this: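 KCNK1 transcript measured by TaqMan qRT-PCR against three housekeeping genes, after HepaRG cells were treated 48 h with eight half-log concentrations (top 100 uM, 0.5% DMSO). Curves fitted bidirectionally relative to vehicle.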

Read-out in test [17]: Keratin 19 (KRT19), KRT19 (gene 3880)
The test can be described thus: LTEA_HepaRG_KRT19: Life Technologies and Expression Analysis (LTEA) Assay for Keratin 19 (KRT19) using HepaRG (AID 2283512). The method in brief:
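KRT19 transcript measured by TaqMan qRT-PCR, referenced to three housekeeping genes, after HepaRG cells received test chemicals for 48 h. Eight half-log concentrations, top 100 uM, 0.5% DMSO vehicle; increases and decreases both fitted.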

Read-out in test [18]: JUN Transcription Factor, JUN (gene 3725)
The test can be described thus: LTEA_HepaRG_JUN: Life Technologies and Expression Analysis (LTEA) Assay for JUN Transcription Factor using HepaRG (AID 2283513). In short, it runs like this: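 mRNA measured by TaqMan qRT-PCR after 48 h chemical exposure of HepaRG cultures; normalization to three housekeeping genes. Duplicate eight-point half-log curves from 100 uM in 0.5% DMSO; gain or loss fitted against DMSO baseline.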

Read-out in test [19]: Lipase C (LIPC), LIPC (gene 3990)
Briefly: LTEA_HepaRG_LIPC: Life Technologies and Expression Analysis (LTEA) Assay for Lipase C (LIPC) using HepaRG (AID 2283514). The method in brief:
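LIPC expression was quantified by qRT-PCR against three housekeeping genes (ACTB, GAPDH, POLR2A). Differentiated human HepaRG cells received eight half-log doses (top 100 uM, 0.5% DMSO) in duplicate for 48 h; fitting bidirectional relative to DMSO.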

Read-out in test [20]: Lipoprotein lipase (LPL), LPL (gene 4023)
Briefly: LTEA_HepaRG_LPL: Life Technologies and Expression Analysis (LTEA) Assay for Lipoprotein lipase (LPL) using HepaRG (AID 2283515). The method in brief: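 LPL transcript levels quantified by TaqMan qRT-PCR against three housekeeping genes after 48 h chemical treatment of HepaRG cells. Eight-point half-log series from 100 uM in 0.5% DMSO, tested in duplicate; bidirectional fitting versus vehicle.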

Sequence of Hypoxia-inducible factor 1-alpha (Homo sapiens) (Q16665 whole entry, looked up): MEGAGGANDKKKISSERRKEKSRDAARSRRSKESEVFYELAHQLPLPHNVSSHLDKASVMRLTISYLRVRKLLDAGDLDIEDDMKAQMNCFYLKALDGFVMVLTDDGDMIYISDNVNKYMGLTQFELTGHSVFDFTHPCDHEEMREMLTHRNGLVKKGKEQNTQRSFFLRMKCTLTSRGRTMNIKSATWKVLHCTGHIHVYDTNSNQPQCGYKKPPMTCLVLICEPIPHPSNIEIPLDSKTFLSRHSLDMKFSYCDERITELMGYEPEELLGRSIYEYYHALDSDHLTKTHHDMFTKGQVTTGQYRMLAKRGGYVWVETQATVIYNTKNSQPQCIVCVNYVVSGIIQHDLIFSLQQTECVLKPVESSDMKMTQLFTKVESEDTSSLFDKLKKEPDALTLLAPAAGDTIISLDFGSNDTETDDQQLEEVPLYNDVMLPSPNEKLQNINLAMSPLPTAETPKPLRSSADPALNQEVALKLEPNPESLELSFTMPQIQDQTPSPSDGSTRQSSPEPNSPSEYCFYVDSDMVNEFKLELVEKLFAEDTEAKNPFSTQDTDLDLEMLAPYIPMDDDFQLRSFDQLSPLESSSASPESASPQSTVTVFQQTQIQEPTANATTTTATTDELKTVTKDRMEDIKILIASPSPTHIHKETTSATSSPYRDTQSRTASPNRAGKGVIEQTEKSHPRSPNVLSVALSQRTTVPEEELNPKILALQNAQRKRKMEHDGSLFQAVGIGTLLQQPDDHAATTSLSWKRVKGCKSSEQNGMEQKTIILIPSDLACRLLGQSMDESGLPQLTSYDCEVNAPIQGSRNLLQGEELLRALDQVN

As to `O=S1(=O)CCCO1`, the call in [1], in [2], in [3], in [4], in test [5] and in [6] was inactive. Further, the compound was classed as inactive in test [7], in [8], in test [9], in [10], in test [11] and in [12]. For the same compound, the compound was called inactive in test [13], in test [14], in [15], in test [16], in test [17] and in test [18]. In addition, the compound was called inactive in test [19] and in [20].

Regarding `CC1(C)C(=O)N(Cl)C(=O)N1Cl`, the compound was called inactive in test [1], in test [2], in [4], in test [5], in test [7] and in test [8]. Besides, the compound was called inactive in [9], in [10], in [11], in [12], in test [13] and in [15]. Further, the result in test [16], in test [17], in [18], in test [19] and in test [20] was inactive.

On to `CCCCCCCCN(C)C`, for which the compound was called inactive in [1], in test [2], in test [4], in [5], in test [7] and in [8]. Besides, the compound was classed as inactive in [9], in test [10], in test [11], in test [12], in test [13] and in [15]. The compound was called inactive in test [16], in [17], in test [18], in test [19] and in [20].

What is called AC50 is the concentration giving half of the maximal activity seen. On to `CC(C)CCCCCCOC(=O)C1CCCCC1C(=O)OCCCCCCC(C)C` (stereo not drawn), for which the result in test [1], in test [2], in test [4], in test [5], in test [6] and in test [7] was inactive. For the same compound, the compound was called inactive in test [8], in test [9], in test [10], in test [11], in [12] and in test [13]. The call in [15], in [16], in test [17], in [18] and in test [19] was inactive. Moreover, in [20], the AC50 is 9.92 µM (active).

With `OC(CCl)CCl`, the result in test [1], in test [2], in [4], in test [5], in [7] and in [8] was inactive. The compound was called inactive in test [9], in test [10], in [11], in test [12], in test [13] and in test [15]. Moreover, the result in [16], in [17], in test [18], in test [19] and in test [20] was inactive.

Turning to `O=C(O)c1cccc(C(=O)O)c1`, the compound was classed as inactive in [1], in test [2], in test [4], in [5], in [7] and in [8]. The compound was classed as inactive in [9], in test [10], in [11], in [12], in test [13] and in test [15]. The compound was classed as inactive in test [16], in test [17], in [18], in test [19] and in [20].

As for `Cc1ccc(S(=O)(=O)NC(=O)NN2CCCCCC2)cc1`, the compound was called inactive in test [2], in test [4], in test [5], in test [6], in test [7] and in [9]. Further, the compound was called inactive in test [10], in test [11], in [12], in test [13], in test [14] and in test [15]. Moreover, the outcome in test [16], in [17], in test [18], in test [19] and in [20] was inactive.

The values above are taken from PubChem BioAssay (EPA / NIEHS).
